Among the data in PubChem BioAssay (NCI) are growth values, retold here.

This is part of a sample that, as a whole, favours compounds with a hit. Of some 83,000 tested, about 20% had one in any assay.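 For each line, cells grew in 96-well plates with the test compound present at a single concentration for 48 hours.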 A number with no mark means an inactive call. The source made the active and inactive calls. Rule for the calls: active = growth percent below 10; inactive = the rest.

In the first assay the test system is DU-145 prostate. Put plainly: NCI-60 one-dose screen, 48 h (100 = growth as untreated, 0 = no growth, -100 = all killed). The note with it: 10 µM unless noted.
As for `COc1cc(Cn2ccc3c2-c2oncc2CC3)cc(OC)c1`, the growth is 43.7%.

In the case of `COc1cccc(Cn2cc3c(c2)-c2oncc2CC3)c1`, the growth is 11.3%.

As for `COc1ccc(C2=C/C(=C\c3ccc(Cl)cc3)C(=O)NN2C(=S)NN)cc1`, the growth was 108%.

Turning to `COc1ccc(Cn2cc3c(c2)-c2oncc2CC3)cc1OC`, the growth is 10.3%.

Take `COc1ccccc1Nc1nnc(COc2ccc(CNC(=O)CCCC/C=C/C(C)C)cc2OC)o1`: the growth was 99%.

As for `N=c1c2c(=O)n3c(nc2nc2sc4ccc(Cl)cc4n12)-c1ccccc1Sc1ccccc1-3`, the growth is 38.4%.

For the compound `CCCC(=O)NNc1[nH]c(-c2cc(OC)c(OC)c(OC)c2)cc1C(=O)OCC`, the growth was 94.5%.

On to `COc1ccc(Cn2cc3c(c2-c2ccc(O)cc2)CCc2cnoc2-3)cc1`, for which the growth was 20.2%.

With `COc1ccc(OC)c(Cn2cc3c(c2-c2ccccc2)CCc2cnoc2-3)c1`, the growth was 94.7%.

With `CCCCCCCCCCCCCCCCCC1=NCCN1CS(=O)(=O)O`, the growth is 33.7%.

The next assay deals with K-562 leukemia. The description is as above. The note with it: 10 µM unless noted.
As for `COc1ccc(/C=C(/C(=O)N2CCCCC2)c2cc(OC)c(OC)c(OC)c2)cc1`, the growth is 11%.

Consider `COc1ccc(OC)c(Cn2cc3c(c2)-c2oncc2CC3)c1`, for which the growth is 14.7%.

`COc1ccc(CN2C(=O)/C(=C\C(=O)c3ccc(OCCN4CCCCC4)cc3)c3ccccc32)cc1`: the growth is 2.32% (active).

For the compound `COc1ccc(/C=C2\SC(=O)N(Cc3cc(=O)oc4ccc(OC)cc34)C2=O)cc1`, the growth is 54.2%.

Consider `O=c1oc2ccc3ccccc3c2cc1-c1ccnc2[nH]c(=S)[nH]c(=O)c12`, for which the growth is 93.4%.

On to `O=C(O)c1occ(Cl)c1Cl`, for which the growth is 101%.

In the case of `COc1ccc(Cn2cc3c(c2-c2ccccc2)CCc2cnoc2-3)cc1OC`, the growth is 14.1%.

Take `CCCCN(CCCC)CC(O)CN(CC)CC` (stereo not drawn): the growth was 92.4%.

As for `O=C(/C=C/c1c[nH]c2ccccc12)c1cc2ccccc2o1`, the growth was 37.2%.

For `COc1ccc2sc(-n3nc4nc5n(c(=O)c4c3N)-c3ccccc3Sc3ccccc3-5)nc2c1`, the growth is 47.9%.

Regarding `CCOC(=O)NNc1[nH]c(-c2ccc(OC)cc2)cc1C#N`, the growth is 68.9%.

`COc1ccc(-c2cn3ccnc3c(-c3ccc4ncn(C5CCCCC5)c4c3)n2)cc1`: the growth is 7.96% (active).

Consider `CCOC(=O)C1=NN(c2ccccc2)C2=NC(=O)/C(=C\c3cn(-c4ccccc4)nc3-c3cc4ccccc4o3)C(=O)N12`, for which the growth is 74.9%.

For `O=C(/C=C1\C(=O)N(Cc2ccc([N+](=O)[O-])cc2)c2ccccc21)c1ccc(OCCN2CCCCC2)cc1`, the growth was -35.2% (active).

In the case of `NNC(=S)N1N=C(c2cc3ccccc3o2)CC1c1c[nH]c2ccccc12` (stereo not drawn), the growth is 9.64% (active).

Consider `O=C(/C=C1\C(=O)N(Cc2ccccc2)c2ccccc21)c1ccc(OCCN2CCCCC2)cc1`, for which the growth was 2.2% (active).

In the case of `COc1ccc(CN2C(=O)/C(=C\C(=O)c3ccc(OCCN4CCCC4)cc3)c3ccccc32)cc1`, the growth was -25.9% (active).

As for `C[C@@H](c1ccc2c(c1)[nH]c1ccc(Cl)cc12)c1nc2ccccc2[nH]1`, the growth is 82%.

With `c1ccc(-c2cn3ccnc3c(-c3ccc4ncn(C5CCCCC5)c4c3)n2)cc1`, the growth is 29.4%.

As for `C[C@@H](c1ccc2c(c1)[nH]c1ccc(Cl)cc12)c1nc2ccc(Cl)cc2[nH]1`, the growth is 52.6%.

With `COc1cc(CNC(=O)CCCC/C=C/C(C)C)ccc1OCc1nnc(Nc2ccccc2F)o1`, the growth was 60.4%.

On to `O=S(=O)(O)c1ccc2c(c1)Sc1cc(S(=O)(=O)O)ccc1O2`, for which the growth was 100%.

`COc1ccc(Cn2cc3c(c2-c2ccccc2)CCc2cnoc2-3)cc1N`: the growth was 14.8%.

Turning to `COc1ccc(/C=C(/C(=O)N2CCN(c3ccc(C)cc3)CC2)c2cc(OC)c(OC)c(OC)c2)cc1N`, the growth is 11.2%.

Consider `CCNc1nnc(COc2ccc(CNC(=O)CCCC/C=C/C(C)C)cc2OC)o1`, for which the growth is 91.6%.

In the case of `COc1ccc2oc(=O)cc(CN3C(=O)S/C(=C\c4ccc(Cl)cc4)C3=O)c2c1`, the growth was 64.1%.

In the case of `CC(C)OC(=O)Nn1cnc2ccccc21`, the growth is 96.7%.

Turning to `COc1ccc(Cn2cc3c(c2-c2ccc(OC)cc2)CCc2cnoc2-3)cc1`, the growth is 14.7%.

As for `COc1cc(Cn2ccc3c2-c2oncc2CC3)cc(OC)c1`, the growth was 24.9%.

Turning to `COc1cccc(Cn2cc3c(c2)-c2oncc2CC3)c1`, the growth is 13.6%.

With `COc1ccc(C2=C/C(=C\c3ccc(Cl)cc3)C(=O)NN2C(=S)NN)cc1`, the growth is 93.9%.

In the case of `COc1ccc(Cn2cc3c(c2)-c2oncc2CC3)cc1OC`, the growth is 16.9%.

In the case of `COc1ccccc1Nc1nnc(COc2ccc(CNC(=O)CCCC/C=C/C(C)C)cc2OC)o1`, the growth was 67.9%.

On to `N=c1c2c(=O)n3c(nc2nc2sc4ccc(Cl)cc4n12)-c1ccccc1Sc1ccccc1-3`, for which the growth is 19.8%.

For the compound `CCCC(=O)NNc1[nH]c(-c2cc(OC)c(OC)c(OC)c2)cc1C(=O)OCC`, the growth is 37.9%.

For `COc1ccc(Cn2cc3c(c2-c2ccc(O)cc2)CCc2cnoc2-3)cc1`, the growth is 12%.

Take `COc1ccc(OC)c(Cn2cc3c(c2-c2ccccc2)CCc2cnoc2-3)c1`: the growth was 16.6%.

For `CCCCCCCCCCCCCCCCCC1=NCCN1CS(=O)(=O)O`, the growth was -10.9% (active).
